TROY signal inh = inhibitors of TROY-driven NF-kB signaling, primary screen, Q293 LMP1-TROYcd cells, NF-kB luciferase, uHTS; inhibition, % at 10 µM; Q293 LMP1-TROYcd NF-kB luciferase reporter, 4 h; hit rate 0.98% among 360,000;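 active means compounds whose plate-normalised and pattern-corrected inhibition of the luciferase reporter signal at the single screening dose is 50% or more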
PPC-1+TRAIL kill = compounds killing PPC-1 cancer cells with TRAIL present, primary screen, TRAIL potentiator project, ATPLite luminescence, uHTS | PPC-1 cells + TRAIL, ATPLite viability luminescence | cell killing (% activity), % at 4 µM or 5 µM | hit rate 0.41% among 220,000;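 active means cell killing above 50% in the first pass at 4 µM, then a duplicate retest at 5 µM averaging 50% or more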;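 further: plate controls were cells with TRAIL plus DMSO for no effect and medium-only wells lacking cells for full effect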
C8 TRAIL sens = viability loss with TRAIL in NB7+C8 cells, primary screen, TRAIL sensitizer project, cell-based, ATPlite luminescence | hit rate 1% among 360,000 | AID 624354, 2012 | inhibition (viability loss, TRAIL sensitization), % at 10 µM;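 active means compounds causing at least 50% loss of cell viability in the single-dose screen, relative to plate controls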
Platelet DG rel = inhibitors of platelet dense granule secretion, primary screen, cell-based, MLPCN, human platelets | human platelet-rich plasma, SFLLRN dense granule ATP release, luminescence | hit rate 0.22% among 300,000 | inhibition, %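 (compounds screened at 7.5 µM in platelet-rich plasma)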;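 active means mean replicate score, as percent of positive control, at or above 50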
HSP90 refold inh = HSP90 inhibitors, primary screen, cell lysate, luminescence | Heat shock protein HSP 90 (rabbit reticulocyte lysate; luciferase refolding) | Rabbit reticulocyte lysate, luciferase refolding luminescence, 3 h | inhibition, % at 5.6 µM | hit rate 0.91% among 290,000;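 active means inhibition above the screen-wide mean plus 3 SD, computed separately per campaign, cut at about 16% in these data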;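 further: 0% = DMSO wells and 100% = 60 µM geldanamycin wells; inhibitors lower the luminescence because luciferase stays unfolded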
TWEAK Fn14 block = inhibitors of TWEAK-Fn14 signaling, primary screen, luciferase reporter cells, uHTS. inhibition, % at 10 µM. hit rate 2% among 360,000. TWEAK-stimulated Fn14 reporter cells, luciferase luminescence, 8 h. AID 1159606, 2016; in the data active means inhibition above about 50%
Numbers without * were called inactive; . = no result given. In the library only some 3.5% were active in any assay of this set; here they are far more common.

SMILES | TROY signal inh | PPC-1+TRAIL kill | C8 TRAIL sens | Platelet DG rel | HSP90 refold inh | TWEAK Fn14 block
Cc1cc(C)nc(Nc2nc(C(N)c3ccccc3)cs2)n1 (centres undefined) | 13 | . | 28 | . | . | 4
Cc1cc(/C=C\c2ccc3cc(N(C)C)ccc3[n+]2C)c(C)n1-c1ccccc1 | 0 | . | 60* | . | . | 44
NC(=O)c1cc(S(=O)(=O)NCCc2ccc(Cl)cc2)cs1 | -14 | . | 9 | -18 | -4 | 8
O=C(CC[C@H]1O[C@@H](n2cnc3c(NC(=O)c4ccccc4)ncnc32)[C@H](O)[C@@H]1O)NCCCN1CCCC1=O | 10 | . | -7 | . | . | -15
COc1cc(/C=C2\SC(=O)N(CC(=O)Nc3ccccc3F)C2=O)cc(Cl)c1O | 54* | . | -2 | -7 | -2 | 18
CN1C(=O)C2(Oc3ccccc3C3CC(c4ccccc4)=NN32)c2ccccc21 (centres undefined) | -43 | 16 | 2 | -67 | 4 | 81*
COc1ccc2[nH]c3c(C)c4ccncc4c(C)c3c2c1 | 46 | 29 | 42 | -3 | -1 | 54*
Cc1cc(S(=O)(=O)NCc2ccccc2)ccc1OCC(=O)NCc1ccccn1 | -15 | . | 3 | -23 | 1 | 31
CCCCC[C@@H](C)N1C[C@H](COCc2ccccc2)Oc2cc(N3CC[C@@H](O)C3)ccc2S1(=O)=O | 7 | . | 23 | . | . | 13
COc1ccc2nc(C)cc(Sc3nc4ccccc4s3)c2c1 | 35 | 17 | 26 | -6 | 7 | 88*
C=CCN=c1scc(-c2ccc(F)cc2)n1/N=C/c1ccccn1 | -9 | 17 | 44 | -2 | 4 | -6
Cc1sc2ncnc(N3CCC(C(=O)N(C)CC(=O)Nc4ccc(Cl)c(C(F)(F)F)c4)CC3)c2c1C | 58* | . | 21 | -23 | . | 51*
CC(=O)Oc1ccc(Oc2ccc(-c3noc(C)n3)cc2)cc1 | -20 | -14 | 34 | 5 | 1 | -19
COC(=O)c1ccccc1NC(=S)NC(=O)c1ccc2ccccc2c1 | -2 | -4 | -6 | 0 | -3 | 6
Cc1ccccc1-n1nnnc1Sc1nnnn1-c1ccccc1 | 44 | 9 | 55* | . | 2 | 88*
O=C(Cc1cccc([N+](=O)[O-])c1)Nc1ccccc1 | -3 | . | 3 | . | . | -4
NC(=S)NN=C1c2ccccc2-c2c(F)c(F)c(F)c(F)c21 | 7 | . | 71* | . | . | -1
O=C(/C=C\c1ccco1)Nc1nc(-c2ccccc2)cs1 | -56 | -14 | 1 | -2 | -2 | 2
CC(=O)c1c(O)cc2c3c1OC(C)(C)C1CCC(C)(CC31)O2 (centres undefined) | 34 | . | 16 | . | . | 79*
CC1CCCC(C)N1C(=O)CSc1ncccn1 (centres undefined) | -8 | . | -9 | -9 | 2 | 1
O=C(COc1ccccc1Br)N1CCN(C(=O)c2cccs2)CC1 | -8 | . | -4 | . | . | -8
O=[N+]([O-])c1ccc(NN=Cc2cccc([N+](=O)[O-])c2)cc1 | -51 | . | 8 | . | . | -27
COc1cccc(CN2CC(C(=O)NCCOc3ccccc3)CCC2=O)c1 (centres undefined) | -6 | . | -5 | 3 | -10 | 3
O=C(Nc1ccccc1)OC1CC2CC1C1CCCC21 (centres undefined) | -30 | -2 | 23 | -4 | 2 | -64
CCC(C)NS(=O)(=O)c1ccc(NC(=O)CNCc2cccs2)cc1 (centres undefined) | 7 | . | 8 | . | . | 9
SMILES | TROY signal inh | PPC-1+TRAIL kill | C8 TRAIL sens | Platelet DG rel | HSP90 refold inh | TWEAK Fn14 block
O=C1c2ccccc2C(=O)N1CCC1(O)C(c2ccccc2)=Nc2ccccc21 (centres undefined) | -42 | . | -10 | . | . | -13
O=C1NC(=S)N/C1=C/c1cccnc1 | 30 | 17 | -6 | 3 | 1 | 53*
O=C(NC1CCCCC1)C(c1ccc(C(F)(F)F)cc1)n1c(=O)c(-c2ccco2)nc2ccccc21 (centres undefined) | . | . | 2 | . | . | .
COC(=O)Cc1[nH]n(-c2nc3ccccc3s2)c(=O)c1C(C)=O | 21 | 37 | 10 | 5 | 6 | 38
Cc1ccc(N(NC(=O)C(O)(c2ccccc2)c2ccccc2)C(=O)CCl)cc1 | -12 | 30 | 54* | -3 | -1 | 46
O=C(O)CN1C(=O)C(=O)N(Cc2cccc(F)c2)C1=O | 9 | . | -2 | 3 | 0 | 2
CCn1c(SCC(=O)N/N=C(\C)c2ccncc2)nnc1-c1ccc(C)cc1 | -10 | -11 | -11 | -30 | 2 | -6
CN[C@@H](CO)C(=O)NC[C@H]1O[C@@H](n2cc(C)c(=O)[nH]c2=O)C[C@@H]1O | -1 | . | -3 | . | . | -15
COc1ccc(C(=O)O/N=C(\N)Cc2ccc(Cl)cc2)cc1OC | 13 | 6 | 94* | 5 | 3 | 72*
CCC1(C)Cc2[nH]c(=O)c(C#N)cc2CO1 (centres undefined) | 8 | 0 | 8 | -3 | -1 | 86*
COc1ccc(C2CC(=O)N(C)c3ccccc3S2)cc1 (centres undefined) | 57* | 7 | 0 | -1 | 4 | 70*
O=C(NCc1ccc(Cl)cc1)C(=O)NCC(c1cccnc1)N1CCN(c2ccc(F)cc2)CC1 (centres undefined) | 12 | 1 | 23 | 2 | -1 | 17
C[C@H]1CN([C@@H](C)CO)C(=O)CCCn2nncc2CO[C@H]1CN(C)C(=O)c1cc(-c2ccccc2)on1 | 1 | . | -1 | . | . | 6
CC(=O)/C(=N/Nc1ccc(C)cc1)Sc1nnc(CCc2ccccc2)n1-c1ccccc1 | -11 | 4 | -9 | 2 | -3 | -1
O=C(CCCn1c(=S)[nH]c2cc3c(cc2c1=O)OCO3)N1CCN(c2ccccc2)CC1 | 8 | -12 | 8 | -7 | 2 | 13
CCN(CC)c1ccc2c(c1)oc(=O)c1c(Cl)cc(=O)oc12 | -44 | 9 | 70* | 0 | 6 | 76*
O=C(Nc1nccs1)c1cc(S(=O)(=O)N2CCOCC2)ccc1Cl | -2 | 60* | 4 | 0 | . | -3
NC(=O)c1ncn([C@@H]2O[C@H](CNCc3cc(Cl)ccc3OCc3ccc(Cl)cc3)[C@@H](O)[C@H]2O)n1 | -13 | . | -6 | . | . | -2
CCNC(=S)N(Cc1cccs1)Cc1cc2cc(OCC)ccc2[nH]c1=O | -17 | 2 | -9 | 20 | 1 | 76*
COCCN(C(=O)CSc1nnc(-c2ccccc2C)n1C)c1c(N)n(Cc2ccccc2)c(=O)[nH]c1=O | 1 | -7 | -10 | -2 | 0 | -1
C/C(=N\OCC(=O)NC12CC3CC(CC(C3)C1)C2)c1cc2ccccc2o1 | -27 | 21 | -3 | 0 | 1 | -4
CCOc1cccc2sc(N(CCCN(C)C)C(=O)c3ccc(S(=O)(=O)N4CCc5ccccc5C4)cc3)nc12 | -38 | . | 68* | 10 | 4 | -8
COC(=O)c1ccc(CNC(=O)c2ccc3c(c2)OCCO3)cc1 | -35 | . | 2 | -13 | 2 | 79*
CN(C)S(=O)(=O)c1cccc(-c2nn(-c3ccccc3)cc2/C=C2\SC(=S)NC2=O)c1 | 67* | 3 | 20 | . | 3 | 64*
